12-hLO inh = inhibitors of human 12-lipoxygenase (ALOX12); AID 1452; hit rate 0.12% among 150,000; P18054; Potency, µM (series often up to 57.1 µM), without a hit: at the top dose activity change, negative = inhibition, usual class: inhibitors; purified 12-hLO, xylenol orange hydroperoxide absorbance; further: potency means the concentration at half of the fitted maximal effect; nearly all actives have a fitted effect of over 55% in size
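Hydroperoxide formation by human 12-lipoxygenase from 40 uM arachidonic acid was followed colorimetrically via ferric-xylenol orange complex, using the 573/405 nm absorbance ratio. Enzyme concentration was 150 nM, with 30 min reaction at room temperature.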
HPGD inh = blocks human HPGD enzyme activity; P15428; purified HPGD, NADH fluorescence kinetic, PGE2 substrate; Potency, µM, inactives show top-dose activity change, negative = inhibition, most hits filed as inhibitors; hit rate 4.3% among 150,000; active means well fitted inhibition curve with a large enough effect, not every such curve was filed as active; inconclusive means small, poorly fitted or top-dose-only effect, or another doubt; inactive means no such curve, though single readings can be large or run the other way; further: potency means the concentration at half of the fitted maximal effect
Target sequence (P15428 whole entry, looked up): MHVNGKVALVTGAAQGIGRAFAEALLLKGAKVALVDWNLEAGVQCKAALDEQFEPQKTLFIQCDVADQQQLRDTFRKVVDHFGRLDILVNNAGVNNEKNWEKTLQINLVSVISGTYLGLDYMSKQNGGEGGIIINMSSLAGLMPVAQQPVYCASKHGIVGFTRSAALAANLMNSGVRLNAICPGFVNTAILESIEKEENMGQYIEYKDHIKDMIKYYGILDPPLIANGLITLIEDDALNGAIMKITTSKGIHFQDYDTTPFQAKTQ
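NADH formation kinetics: reaction with 30 uM PGE2 and 1 mM NAD+ (final), 20 nM enzyme, Tris-HCl pH 8 with Tween 20, after 15 min compound preincubation at room temperature. Fluorescence change, last versus first of five reads.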
PNC assembly inh = inhibitors of perinucleolar compartment assembly; PC3M PTB-GFP, PNC prevalence imaging, 16 h; stronger effect = lower value; activity change (PNC), negative = inhibition, % at 10 µM; hit rate 3.1% among 140,000;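 active means readout at or below -70, meaning at least 70% loss of cells showing the perinucleolar compartment, a nuclear body marking cancer cells; inconclusive means readout between -30 and a set limit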;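 further: plate controls were DMSO wells for no effect and camptothecin positive control wells for full effect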
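Read-out is percentage of cells bearing a perinucleolar compartment, from automated 20x imaging of fixed, Hoechst-stained PC3M PTB-GFP cells. Cells were seeded 4 h, then exposed 16 h to compound (23 nl of library stock) in duplicate plates.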
IMPase Li cell = IMPase inhibition in cells with lithium potentiation | Potency, µM (doses to about 59.4 µM), without a hit: top-dose activity, negative = IMPase inhibition, hits mostly inhibitors | hit rate 0.35% among 210,000 | CHO-M1 cells, IP1 TR-FRET (IP-One), carbachol + lithium;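 further: IP1 builds up when IMPase is blocked and the TR-FRET signal falls; potency means the concentration at half of the fitted maximal effect; plate controls were basal vehicle for no effect and high inhibitor control for full effect; nearly all actives have a fitted effect of over 50% in size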
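CHO-M1, 2000 cells/well, 16–30 h culture; cpd + low Li+, 30 min 37C; lysis with d2-IP1/Eu-anti-IP1 Ab, 10 min RT; TR-FRET 665/620 ratio and 620 channel; AC50 via Hill.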
ALDH1A1 inh = ALDH1A1 (human) enzyme inhibition. P00352. Purified ALDH1A1, NADH fluorescence, propionaldehyde substrate. Potency, µM (titrated, usually from 75.3 µM), without a hit: top-dose activity, negative = inhibition, actives largely listed as inhibitors. hit rate 7.3% among 220,000; active means well fitted inhibition curve with a large enough effect, not every such curve was filed as active; inconclusive means small, poorly fitted or top-dose-only effect, or another doubt; inactive means no such curve, though single readings can be large or run the other way;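 further: potency means the concentration at half of the fitted maximal effect; plate controls were no enzyme wells and a reference inhibitor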
IMPase cell inh = cell-permeable inhibitors of inositol monophosphatase (IMPase). CHO-M1 cells, IP1 accumulation, HTRF TR-FRET ratio. AID 901. 120,000 tested, under 10 active. inhibition (IP1 accumulation), % at 46.1 µM. P97697; active means well fitted curve in the direction sought with a large enough effect in the signal ratio, not every such curve was filed as active; inconclusive means small, poorly fitted or top-dose-only effect, or a change in a side signal; inactive means no such curve, though single readings can be large or run the other way; the % refers to the signal ratio;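 further: cells stimulated with carbachol in lithium chloride buffer; plate controls were DMSO basal wells for no effect and reference inhibitor wells for full effect; higher means more IMPase inhibition seen as more IP1 and lower FRET ratio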
Target sequence (P97697 whole entry, looked up): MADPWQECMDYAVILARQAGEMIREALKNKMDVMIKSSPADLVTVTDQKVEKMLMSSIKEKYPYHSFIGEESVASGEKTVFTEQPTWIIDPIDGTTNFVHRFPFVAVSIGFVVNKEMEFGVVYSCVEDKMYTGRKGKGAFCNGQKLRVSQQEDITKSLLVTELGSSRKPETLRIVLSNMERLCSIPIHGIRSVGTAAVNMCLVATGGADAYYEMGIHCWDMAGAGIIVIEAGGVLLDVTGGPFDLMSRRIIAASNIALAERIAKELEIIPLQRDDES
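Cellular IMPase inhibition is scored as a rise in cytosolic IP1, detected by competitive TR-FRET between d2-labelled IP1 and a europium anti-IP1 antibody. M1-expressing CHO cells were stimulated with carbachol for 30 min at 37C, with lithium (50 mM LiCl) present in the buffer.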
The depositor's hits bear a star; ? = inconclusive; . = no result given; ! = not active in a repeat; [ ] = remark or other dose. Hits are enriched below; roughly 11% of the tested compounds scored in any of these assays. Unless noted, the call rests on the fitted dose curve; in most records, active means well fitted curve in the direction sought with a large enough effect; inconclusive means small, poorly fitted or top-dose-only effect, or another doubt; inactive means no such curve, though single readings can be large; an effect the other way counts as inactive or inconclusive. Unless noted, on the % scale 0 is the no-effect control and ±100 the full control effect.

SMILES	12-hLO inh	HPGD inh	PNC assembly inh	IMPase Li cell	ALDH1A1 inh	IMPase cell inh
CCOc1cc(/C=N/NC(=O)c2cc(-c3cccc(OC)c3)n[nH]2)ccc1O	-8%	-25%	.	.	?	.
CN=c1scc(-c2cccs2)n1/N=C/c1ccc(O)c(O)c1O	-22%	5µM*	?	15%	6.3µM*	0
COc1ccc(-c2nc3cnc(N(C)C)nc3n(C3CC3)c2=O)cc1	.	.	.	-3%	?	.
O=c1[nH]c(=S)c2c(n1-c1ccccc1)CCC2	-6%	-13%	6	10µM*	2%	?
CCOc1ccc(N2C(=O)CC(N3CCN(C(=O)c4ccco4)CC3)C2=O)cc1 (stereo unspecified)	-3%	-3%	?	-7%[38.3 µM]	8.9µM*	-1
O=C(N/N=C/c1cccc(O)c1)c1ccc(COc2ccc3c(c2)CCC3)o1	1%	-16%	8	35%[38.3 µM]	-10%	6
CNC(=O)[C@]1(C)C[C@H]1[C@H](NC(=O)[C@]1(C)C[C@H]1[C@H](NC(=O)OCc1ccccc1)c1ccccc1)c1ccccc1	-1%	-8%	.	4%	-15%	.
COc1cc(/C=C2\NC(=S)N(C)C2=O)ccc1O	.	.	.	18%	?	.
Cc1nn(-c2ccccc2)c(N)c1N=Nc1ccccc1	-24%	20µM*	2	0%	?	.
Cc1ccc(CN2CCN(/N=C/C=C/c3ccccc3[N+](=O)[O-])CC2)cc1	.	.	.	30%	6.3µM*	.
COc1ccc(NC(=O)N2CCC3(CC2)CCN(C(=O)c2cccn2C)CC3)cc1	-1%	0%	.	12%	?	.
O=C(NCCN1CCOCC1)c1cc2sccc2n1Cc1ccc(F)cc1	-3%	25µM*	13	7%[38.3 µM]	-14%	1
COc1ccc(CNc2nc(-c3c(C)noc3C)nc3ccccc23)c(OC)c1	.	.	.	12%	?	.
CCOc1ccc(NC(=S)Nc2cccc3cnccc23)cc1	-9%	-15%	84	3%	32µM*	3
COc1ccc(CCNC(=O)C(=O)NCc2ccc(C(C)C)cc2)cc1OC	4%	-19%	-3	6%[38.3 µM]	0.79µM*	3
Fc1ccccc1-c1nc(N2CCN(c3cccc(Cl)c3)CC2)c2ccccc2n1	.	.	.	.	.	-15
CC(C)C(c1nnnn1C(C)(C)C)N1CCOCC1 (stereo unspecified)	-11%	-7%	52	1%	?	-12
CCN(CC)S(=O)(=O)c1ccc(C)c(NC(=O)CN(C)C)c1	2%	.	-84*	.	8%	3
COc1ccc(C(=O)c2ccccc2)cc1	.	.	.	-1%	-9%	.
O=C1c2ccccc2C(=O)C1c1ccnc2ccccc12	1%	2%	-20	7%	3%	?
COc1ccccc1CNc1nc(-c2cc(C)n(C)c2C)cs1	.	.	.	5%	?	.
CN(C)CCCN(C(=O)c1sc2ccccc2c1Cl)c1nc2ccc(F)cc2s1	1%	-14%	-94*	?	-15%	.
Cc1ccc(C(=O)N2CCN(c3ccc(NC(=O)CSc4ccc(Cl)cc4)cc3)CC2)cc1	2%	-7%	-113*	6%	?	.
O=C(CCC1CCCCC1)Nc1ccccc1O	-2%	20µM*	5	19%[38.3 µM]	?	-1
CC(C)C(=O)N1CCN(c2ccc(NC(=O)c3ccc([N+](=O)[O-])o3)cc2)CC1	.	.	.	27%	?	.
SMILES	12-hLO inh	HPGD inh	PNC assembly inh	IMPase Li cell	ALDH1A1 inh	IMPase cell inh
O=C1C(=Cc2cccs2)C(=O)c2ccccc21	2%	?	?	10%	?	.
Nc1ncnc(Nc2ccc(F)cc2)n1	0%	-8%	-91*	-7%	-10%	.
O=C(NC1CCCC1)c1cc2c(ccc3ccccc32)o1	-7%	?	7	38%[38.3 µM]	?	5
C/C=C/c1ccc(OC(C)[C@@H](O)c2ccc(O)c(OC)c2)c(OC)c1 (stereo partly specified)	.	-20%	.	15%	?	.
CCn1c(C(=O)N2CCCC(C(=O)NCCc3ccc(C)cc3)C2)cc2sccc21 (stereo unspecified)	-5%	-5%	?	-11%[38.3 µM]	32µM*	-1
CCn1c(N2CCN(CC(=O)c3c[nH]c4ccccc34)CC2)nc2c1c(=O)[nH]c(=O)n2C	-1%	-12%	10	-10%[38.3 µM]	22µM*	-4
C=CCc1ccc(OCC(O)CO)c(OC)c1 (stereo unspecified)	5%	-12%	23	29%[38.3 µM]	-12%	-2
CCSC1=N/C(=C\c2ccc(OC)cc2)C(=O)N1	-18%	?	53	27%	9.5µM*	.
O=C1c2ccccc2C(=O)N1CCCCN(C(=O)c1ccc([N+](=O)[O-])cc1)c1ccc(Cl)cc1	-12%	-6%	6	12%[38.3 µM]	1.6µM*	2
COc1ccc(-c2nnc(SCC(=O)c3ccc(C)o3)o2)cc1	2%	?	-119*	10%	-3%	6
COCCNc1ncnc2ccc(-c3ccccc3C(F)(F)F)cc12	.	.	.	33%	?	.
O=C(CSc1nnc2scc(-c3ccc(Cl)cc3)n12)Nc1ccc(F)cc1	.	.	.	.	.	-5
O=C(O)c1cc(Br)ccc1NN=C1CCCCC1	-17%	25µM*	?	-3%	?	.

Bioassay records as filed in PubChem BioAssay.
